Experimental data as given in PubChem BioAssay (NCATS).
Records with an inconclusive call do not appear. Calls of active or inactive are those of the source. Calls come from the whole dose curve; as a rule, active = well fitted inhibition curve with a large enough effect; inconclusive = small, poorly fitted or top-dose-only effect; inactive = no such curve, though single readings can be large or run the other way.
Potency is the fitted concentration of half-maximal effect.

Test: qHTS assay for measurement of the activity of small molecule inhibitors on Zika virus induced Caspase-3 activity in human astrocytoma cells (AID 1224859);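 for activity change, negative = inhibition: plate controls were ZIKV-infected untreated cells for no effect and uninfected cells for full effect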
Conditions: SNB-19 ZIKV-induced caspase-3/7, luminescence, 6 h; series mostly up to 45.7 µM; activity change, negative = inhibition: at the top concentration
How it was run: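 SNB-19 astrocytoma cells, 250/well, pretreated 1 h with compounds, then Zika virus at 2 FFU/cell for 6 h at 37 C; Caspase-Glo 3/7 luminescence after 30 min; percent inhibition normalised to uninfected and infected controls.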
In the case of `CC(=O)CCCCn1c(=O)c2c(ncn2C)n(C)c1=O`, the Potency is reported as “inactive”. In the case of `N#CC1(c2ccc(NC(=O)c3cccnc3NCc3ccncc3)cc2)CCCC1`, the Potency is reported as 18.7 µM (active). For `CC(C)(C)OC(=O)N[C@H]1CCCCCC=C[C@@H]2C[C@@]2(C(=O)NS(=O)(=O)C2CC2)NC(=O)[C@@H]2C[C@@H](OC(=O)N3Cc4cccc(F)c4C3)CN2C1=O`, the “activity change, negative = inhibition” value was 34% (inactive). In the case of `c1ccc2c(-c3cnn4cc(-c5ccc(N6CCNCC6)cc5)cnc34)ccnc2c1`, the “activity change, negative = inhibition” value is reported as -14.9% (inactive). With `O=C(O)c1ccc(-c2cc3cccnc3c(-c3ccc4nonc4c3)n2)cc1` the “activity change, negative = inhibition” value was 12.7% (inactive). In the case of `COc1cc2c(cc1OC)CN(CCc1ccc(NC(=O)c3cc(OC)c(OC)cc3NC(=O)c3cnc4ccccc4c3)cc1)CC2`, the “activity change, negative = inhibition” value is reported as -9.94% (inactive). In the case of `CC(C)(C)Cn1c(N)nc2ccc(-c3[nH]c(C(C)(C)C)nc3-c3ccc(F)cc3)nc21`, the “activity change, negative = inhibition” value is reported as -16.6% (inactive). In the case of `CC(C)(C)c1cc(C(=O)O)c(NC(=O)Nc2ccc3[nH]ncc3c2)s1`, the “activity change, negative = inhibition” value is reported as -7.18% (inactive). With `O=C1NC(=O)C(c2ccccc2)(c2ccccc2)N1` the Potency was “inactive”. With `Cc1[nH]c(C=C2C(=O)Nc3ccc(S(=O)(=O)Cc4c(Cl)cccc4Cl)cc32)c(C)c1C(=O)N1CCC[C@H]1CN1CCCC1` the “activity change, negative = inhibition” value was 24% (inactive). For `O=C(O)C(O)Cc1ccc(O)c(O)c1` (stereo unspecified), the “activity change, negative = inhibition” value was 16.6% (inactive). With `Cn1c(N2CCCCS2(=O)=O)nc(C(=O)NCc2ccc(F)cc2)c(O)c1=O` the “activity change, negative = inhibition” value was -0.129% (inactive). For `CCOC(CN1C(=O)[C@](CC(=O)Nc2ccc(C)cc2)(NC(=O)Nc2ccc(C)cc2)c2ccccc21)OCC`, the “activity change, negative = inhibition” value was 42.3% (inactive). For `CO[C@@H](C(=O)N1Cc2[nH]nc(NC(=O)c3ccc(N4CCN(C)CC4)cc3)c2C1)c1ccccc1`, the “activity change, negative = inhibition” value was 51.3% (inactive). In the case of `C=C1C(=O)OC(CCCCCCCC)C1C(=O)O` (stereo unspecified), the “activity change, negative = inhibition” value is reported as 19.9% (inactive). With `Cc1cnc(C(=O)O)c[n+]1[O-]` the “activity change, negative = inhibition” value was 1.52% (inactive). For `N[C@@]1(C(=O)O)CS(=O)(=O)[C@H]2[C@H](C(=O)O)[C@H]21`, the “activity change, negative = inhibition” value was 5.61% (inactive). With `N[C@H](CSC(c1ccccc1)(c1ccccc1)c1ccccc1)C(=O)O` the “activity change, negative = inhibition” value was 10.3% (inactive). For `C[C@]12CC[C@@H]3c4ccc(O)cc4CC[C@H]3[C@H]1C[C@@H](O)[C@H]2O`, the “activity change, negative = inhibition” value was 19.4% (inactive). With `O=C(O)CCC1CCC(c2cc(F)ccc2F)(S(=O)(=O)c2ccc(Cl)cc2)CC1` (stereo unspecified) the “activity change, negative = inhibition” value was 49.3% (inactive). In the case of `CCNc1cc(NC2CCC(O)CC2)nc(Nc2ccc3c(ccn3Cc3ccccc3)c2)n1` (stereo unspecified), the “activity change, negative = inhibition” value is reported as -3.92% (inactive). For `COc1ccc2cc(-c3nc(-c4ccc(S(C)=O)cc4)[nH]c3-c3ccncc3)ccc2c1` (stereo unspecified), the “activity change, negative = inhibition” value was 15.2% (inactive). For `Clc1ccc(-c2nc3sccn3c2C=NOCc2ccc(Cl)c(Cl)c2)cc1`, the “activity change, negative = inhibition” value was -3.94% (inactive). For `COc1ccccc1N1CCN(CCCNc2cc(=O)n(C)c(=O)n2C)CC1`, the Potency was “inactive”. For `Cc1nnc(C(C)C)n1C1C[C@H]2CC[C@@H](C1)N2CC[C@H](NC(=O)C1CCC(F)(F)CC1)c1ccccc1` (stereo partly specified), the “activity change, negative = inhibition” value was 27% (inactive). With `N#C[C@H]1C[C@H]2C[C@@H]2N1C(=O)[C@@H](N)C12CC3CC(CC(O)(C3)C1)C2` the “activity change, negative = inhibition” value was 142% (inactive). With `COc1ccc2c(Oc3ccc(NC(=O)c4c(C)n(CC(C)(C)O)n(-c5ccccc5)c4=O)nc3)ccnc2c1` the “activity change, negative = inhibition” value was -8.34% (inactive). For `O=c1cc(CN2CCOCC2)occ1OCCCCCSc1ccnc2cc(C(F)(F)F)ccc12`, the “activity change, negative = inhibition” value was 19% (inactive). In the case of `CCOc1ccc(Nc2nc(-c3c(C)nc4ccccn34)cs2)cc1`, the “activity change, negative = inhibition” value is reported as 32.9% (inactive). With `CC(C)(C)NC(=O)Nc1cccc(Nc2ncc(F)c(NC(C)(C)CO)n2)c1` the “activity change, negative = inhibition” value was 3.82% (inactive). For `NCCS`, the Potency was “inactive”. In the case of `O=C(O)c1ccc(-c2c[nH]c3ncc(-c4ccccc4)cc23)cc1C1CCCC1`, the “activity change, negative = inhibition” value is reported as 10.2% (inactive). In the case of `CN1CCN(CCOc2cc(OC3CCOCC3)c3c(Nc4c(Cl)ccc5c4OCO5)ncnc3c2)CC1`, the “activity change, negative = inhibition” value is reported as 29.3% (inactive). With `CCN(CC)C(=O)c1ccc(O)c(OC)c1` the Potency was “inactive”. With `O=C(O)[C@H]1O[C@H](Oc2cc3oc(-c4ccccc4)cc(=O)c3c(O)c2O)[C@H](O)[C@@H](O)[C@H]1O` the “activity change, negative = inhibition” value was 0.0833% (inactive). With `O=C1c2c(O)cc(O)cc2O[C@H](c2cc(O)c(O)c(O)c2)[C@H]1O` the “activity change, negative = inhibition” value was -30.8% (inactive). In the case of `O=C(O)c1c(Cl)c(Cl)c(Cl)c(Cl)c1-c1c2cc(I)c(=O)c(I)c-2oc2c(I)c(O)c(I)cc12`, the “activity change, negative = inhibition” value is reported as -0.746% (inactive).

Test: qHTS Screen of the MIPE 4.0 Collection Against Ewings Sarcoma (EW8) (AID 1259255); note: nearly all actives have a fitted effect of over 35% in size;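 for viability: 100% = DMSO-treated cells and 0% = medium-only wells without cells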
Conditions: EW8 Ewing sarcoma viability, CellTiter-Glo, 48 h; series mostly up to 45.8 µM; viability: at the top concentration
How it was run: (§1)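 Here, cells in 5% FBS RPMI were exposed for two days (48 h) to compound dilutions added four hours after plating. ATP-based CellTiter-Glo luminescence measured viability, normalized to vehicle and no-cell blanks.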
For `c1ccc2c(-c3cnn4cc(-c5ccc(N6CCNCC6)cc5)cnc34)ccnc2c1`, the “viability” value was 1.33% (inactive). With `CC(C)(C)c1cc(C(=O)O)c(NC(=O)Nc2ccc3[nH]ncc3c2)s1` the “viability” value was 104% (inactive). For `CO[C@@H](C(=O)N1Cc2[nH]nc(NC(=O)c3ccc(N4CCN(C)CC4)cc3)c2C1)c1ccccc1`, the Potency was 0.0935 µM (active). In the case of `Cc1cnc(C(=O)O)c[n+]1[O-]`, the “viability” value is reported as 108% (inactive). In the case of `Clc1ccc(-c2nc3sccn3c2C=NOCc2ccc(Cl)c(Cl)c2)cc1`, the “viability” value is reported as 111% (inactive).

Test: qHTS Screen of the MIPE 4.0 Collection Against Ewings Sarcoma (TC32) (AID 1259256); note: nearly all actives have a fitted effect of over 45% in size;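 for viability (percent of control): 100% = DMSO-treated cells and 0% = medium-only wells without cells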
Conditions: TC32 Ewing sarcoma viability, CellTiter-Glo, 48 h; series mostly up to 45.8 µM; viability (percent of control): at the top concentration
How it was run: as §1
With `N#CC1(c2ccc(NC(=O)c3cccnc3NCc3ccncc3)cc2)CCCC1` the “viability (percent of control)” value was 116% (inactive). For `CC(C)(C)OC(=O)N[C@H]1CCCCCC=C[C@@H]2C[C@@]2(C(=O)NS(=O)(=O)C2CC2)NC(=O)[C@@H]2C[C@@H](OC(=O)N3Cc4cccc(F)c4C3)CN2C1=O`, the “viability (percent of control)” value was 117% (inactive). For `c1ccc2c(-c3cnn4cc(-c5ccc(N6CCNCC6)cc5)cnc34)ccnc2c1`, the “viability (percent of control)” value was 2.89% (inactive). With `O=C(O)c1ccc(-c2cc3cccnc3c(-c3ccc4nonc4c3)n2)cc1` the Potency was 26.4 µM (active). With `COc1cc2c(cc1OC)CN(CCc1ccc(NC(=O)c3cc(OC)c(OC)cc3NC(=O)c3cnc4ccccc4c3)cc1)CC2` the Potency was 5.9 µM (active). With `CC(C)(C)Cn1c(N)nc2ccc(-c3[nH]c(C(C)(C)C)nc3-c3ccc(F)cc3)nc21` the Potency was 13.2 µM (active). For `Cc1[nH]c(C=C2C(=O)Nc3ccc(S(=O)(=O)Cc4c(Cl)cccc4Cl)cc32)c(C)c1C(=O)N1CCC[C@H]1CN1CCCC1`, the Potency was 37.2 µM (active). For `O=C(O)C(O)Cc1ccc(O)c(O)c1` (stereo unspecified), the “viability (percent of control)” value was 81.1% (inactive). In the case of `Cn1c(N2CCCCS2(=O)=O)nc(C(=O)NCc2ccc(F)cc2)c(O)c1=O`, the Potency is reported as 23.5 µM (active). With `CCOC(CN1C(=O)[C@](CC(=O)Nc2ccc(C)cc2)(NC(=O)Nc2ccc(C)cc2)c2ccccc21)OCC` the “viability (percent of control)” value was 102% (inactive). For `CO[C@@H](C(=O)N1Cc2[nH]nc(NC(=O)c3ccc(N4CCN(C)CC4)cc3)c2C1)c1ccccc1`, the Potency was 0.0662 µM (active). For `C=C1C(=O)OC(CCCCCCCC)C1C(=O)O` (stereo unspecified), the Potency was 26.4 µM (active). For `N[C@@]1(C(=O)O)CS(=O)(=O)[C@H]2[C@H](C(=O)O)[C@H]21`, the Potency was 18.7 µM (active). In the case of `N[C@H](CSC(c1ccccc1)(c1ccccc1)c1ccccc1)C(=O)O`, the “viability (percent of control)” value is reported as 95.6% (inactive). In the case of `C[C@]12CC[C@@H]3c4ccc(O)cc4CC[C@H]3[C@H]1C[C@@H](O)[C@H]2O`, the Potency is reported as 26.4 µM (active). For `O=C(O)CCC1CCC(c2cc(F)ccc2F)(S(=O)(=O)c2ccc(Cl)cc2)CC1` (stereo unspecified), the Potency was 11.8 µM (active). In the case of `CCNc1cc(NC2CCC(O)CC2)nc(Nc2ccc3c(ccn3Cc3ccccc3)c2)n1` (stereo unspecified), the Potency is reported as 23.5 µM (active). With `COc1ccc2cc(-c3nc(-c4ccc(S(C)=O)cc4)[nH]c3-c3ccncc3)ccc2c1` (stereo unspecified) the Potency was 20.9 µM (active). For `Cc1nnc(C(C)C)n1C1C[C@H]2CC[C@@H](C1)N2CC[C@H](NC(=O)C1CCC(F)(F)CC1)c1ccccc1` (stereo partly specified), the Potency was 26.4 µM (active). For `N#C[C@H]1C[C@H]2C[C@@H]2N1C(=O)[C@@H](N)C12CC3CC(CC(O)(C3)C1)C2`, the Potency was 16.6 µM (active). In the case of `COc1ccc2c(Oc3ccc(NC(=O)c4c(C)n(CC(C)(C)O)n(-c5ccccc5)c4=O)nc3)ccnc2c1`, the Potency is reported as 18.7 µM (active). With `O=c1cc(CN2CCOCC2)occ1OCCCCCSc1ccnc2cc(C(F)(F)F)ccc12` the Potency was 18.7 µM (active). With `CCOc1ccc(Nc2nc(-c3c(C)nc4ccccn34)cs2)cc1` the “viability (percent of control)” value was 99.1% (inactive). With `CC(C)(C)NC(=O)Nc1cccc(Nc2ncc(F)c(NC(C)(C)CO)n2)c1` the Potency was 2.35 µM (active). For `O=C(O)c1ccc(-c2c[nH]c3ncc(-c4ccccc4)cc23)cc1C1CCCC1`, the “viability (percent of control)” value was 142% (inactive). With `CN1CCN(CCOc2cc(OC3CCOCC3)c3c(Nc4c(Cl)ccc5c4OCO5)ncnc3c2)CC1` the Potency was 29.6 µM (active). In the case of `O=C(O)[C@H]1O[C@H](Oc2cc3oc(-c4ccccc4)cc(=O)c3c(O)c2O)[C@H](O)[C@@H](O)[C@H]1O`, the Potency is reported as 18.7 µM (active). In the case of `O=C1c2c(O)cc(O)cc2O[C@H](c2cc(O)c(O)c(O)c2)[C@H]1O`, the “viability (percent of control)” value is reported as 118% (inactive). With `O=C(O)c1c(Cl)c(Cl)c(Cl)c(Cl)c1-c1c2cc(I)c(=O)c(I)c-2oc2c(I)c(O)c(I)cc12` the Potency was 18.7 µM (active).
